Assay outcomes as filed in PubChem.
Hits are enriched below; roughly 2.3% of the tested compounds scored in any of these assays.
IL2 activator: qHTS of IL-2 Activators; IL-2 activation reporter assay, cell-based qHTS; stimulated with anti-CD3/CD4/CD28 beads; in transgenic mouse T cells; AID 652025, 2013; actives 0.065% (n = 360,000); activation, % (series mostly up to about 46 µM); in the data active means activation above about 50%; inconclusive means mostly about 30% to 49%; further: 0% is about no effect
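Unstimulated transgenic mouse T cells preincubated 60 min with compound, then stimulated with anti-CD3/anti-CD4-coated beads plus anti-CD28 for 18 h at 37 degrees C. IL-2 response read as EGFP and DsRed fluorescence by plate cytometry.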
Nrf2 inh: Nrf2 qHTS screen for inhibitors | Potency, µM (top dose mostly 46 µM), for the others: top-dose activity change, negative = inhibition, usual class: inhibitors | AID 504444, 2011 | A549 ARE-Fluc reporter, luciferase luminescence, 18-24 h | actives 2.1% (n = 360,000); further: potency means the concentration at half of the fitted maximal effect; on the % scale 0 is the no-effect control and ±100 the full control effect; nearly all actives have a fitted effect of over 60% in size
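Reporter: ARE-Fluc in A549. Exposure: 18-24 h, 37 °C, 5% CO2, 5% FBS OPTI-MEM. Readouts: fluorescent cytotoxicity (CellTiter-Fluor), then luminescent Nrf2 signal after BugLite.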
Nrf2 ARE act: qHTS of Nrf2 Activators; AREc32 ARE-luciferase reporter (MCF7-derived line), luminescence, 24 h; Potency, µM (top dose mostly 46.1 µM), without a hit: at the top dose activation, actives largely listed as activators; actives 0.31% (n = 410,000); further: potency means the concentration at half of the fitted maximal effect; % of control where 0% means no effect; nearly all actives have a fitted effect of over 65% in size
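ARE-driven firefly luciferase activity in AREc32 cells measured after a 24 hr compound exposure at 37 deg C, using Steady-Glo reagent and a 30 min room-temperature hold.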
A549 viability: Nrf2 qHTS screen for inhibitors: counterscreen for cytotoxicity; A549 ARE-Fluc cells, CellTiter-Fluor viability, 18-24 h; Potency, µM (top dose mostly 46 µM), for the others: top-dose activity change, negative = cytotoxicity, most hits filed as inhibitors; actives 0.16% (n = 390,000); further: potency means the concentration at half of the fitted maximal effect; on the % scale 0 is the no-effect control and ±100 the full control effect
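Cytotoxicity counterscreen: CellTiter-Fluor fluorescence was measured in A549 ARE_Fluc cells after 18-24 h of compound exposure in a concentration series. The subsequent BugLite luminescent read reports ARE-luciferase activity.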
* = called active by the depositor; ? = inconclusive; / = no result shown; [ ] = remark or other dose. Unless noted, the call rests on the fitted dose curve; in most records, active means well fitted curve in the direction sought with a large enough effect; inconclusive means small, poorly fitted or top-dose-only effect, or another doubt; inactive means no such curve, though single readings can be large; an effect the other way counts as inactive or inconclusive.

SMILES	IL2 activator	Nrf2 inh	Nrf2 ARE act	A549 viability
Cc1ccc(C(=O)NCC(=O)OCC(=O)c2cccc3ccccc23)cc1	/	3%	/	15%
COC(=O)c1oc(-c2ccccc2)nc1C	0	0%	13µM*	6%
Cc1cccc(NS(=O)(=O)c2cc(C(=O)N3CCc4ccccc4C3)ccc2Cl)c1C	-3	?	3%	?
CC1=C(C(=O)Nc2ccccc2)C(c2ccc(O)cc2)n2nc(-c3ccc(Cl)cc3)nc2N1 (stereo not given)	/	-13%	-1%	-11%
O=C(CSc1cn(CCNC(=O)c2ccccc2F)c2ccccc12)Nc1ccc2c(c1)OCCO2	/	3%	1%	-2%
Cc1[nH]c2ccccc2c1SCCNC(=O)c1ccc(Br)o1	-1	23µM*	4%	?
CN1c2cc(Cl)ccc2-c2nc(SCC(=O)Nc3ccc(F)cc3F)ncc2S1(=O)=O	/	16µM*	-1%	-17%
CCCC(=O)Nc1nc(C)c(-c2csc(Nc3ccccc3OC)n2)s1	0	11%	0%	-3%
CCCC(=O)N1CCN(c2ccc(NC(=S)NC(=O)c3cccc(C)c3)cc2)CC1	-1	15µM*	0%	-29%
O=C1N/C(=N\N=C\c2cccnc2)SC1Cc1ccc(SC(F)F)cc1 (stereo not given)	1	16µM*	0%	-21%
CCOc1cc2nc3c4ccccc4n(C)c3nc2cc1OCC	2	-13%	7%	-15%
CCc1cc(C(=O)NC2CCCN(Cc3ccccc3F)C2)n(C)n1 (stereo not given)	-3	13µM*	0%	-9%
Oc1ccc2ccccc2c1C=NCc1ccccc1	-3	18%	-1%	0%
Cc1ccc(C2CC(=O)NC(SCc3ccccc3)=C2C#N)cc1 (stereo not given)	0	10µM*	2%	2%
COc1ccc(OC)c(-c2nnc(-c3ccc(C)o3)o2)c1	-1	?	11µM*	1%
COc1cc(OC)cc(C2=Nn3c(nnc3-c3ccccc3OC)SC2)c1	/	10%	/	-3%
CC(NC(=O)Nc1ccc(Cl)cc1)c1ccccc1 (stereo not given)	0	-22%	1%	-7%
CCc1ccc(NC(=O)CSc2nc(-c3ccccc3Cl)nc3c2Cc2c(CO)cnc(C)c2O3)cc1	/	?	0%	6%
O=C1N/C(=N\N=C\c2ccccn2)SC1Cc1cccc(SC(F)F)c1 (stereo not given)	0	16µM*	-1%	-19%
CC(=O)N1CCC2(CC1)OC(=O)C(C)=C2C(=O)Nc1cccc(Cl)c1C	/	16%	0%	-1%
CCN(CC)CCNC(=O)c1ccc(-n2c(-c3ccccc3)cc3c2CCCC3)cc1	/	?	11µM*	2%
CN(Cc1nc(Cc2ccccc2F)no1)Cc1cccc2ncccc12	-5	18µM*	0%	-21%
Cn1c(NCc2ccco2)nc2c1c(=O)n(Cc1ccc(Br)cc1)c(=O)n2C	2	?	28%	-1%
Cc1nn(C)c2c1c(-c1ccccc1)cc(=O)n2CC(=O)NC(C)c1ccccc1 (stereo not given)	/	?	1%	1%
Cc1noc(C)c1-c1ccc2ncnc(NCc3cccc(F)c3)c2c1	/	?	/	5%
SMILES	IL2 activator	Nrf2 inh	Nrf2 ARE act	A549 viability
COc1ccc(S(=O)(=O)N(C(=O)c2ccncc2)c2ccc3oc4c(c3c2)CCCC4)cc1	0	?	1%	?
COc1ccc(NC(=O)c2c(NCc3ccc(N(C)C)cc3)sc3c2CCC3)cc1	/	/	15%	-1%
O=C(Nc1ccc(S(=O)(=O)Nc2ncccn2)cc1)C1COc2ccccc2O1 (stereo not given)	-1	?	0%	1%
CC1CCCCC1NC(=O)CN1CCC(NC(=O)c2ccc([N+](=O)[O-])cc2)CC1 (stereo not given)	0	7.3µM*	-1%	-6%
CCOC(=O)N1CCC(NS(=O)(=O)c2ccc(NC(C)=O)c(Cl)c2)CC1	1	12µM*	-1%	1%
O=C(Nc1ccc(F)c(Cl)c1)N1CCN2CCCCC2C1 (stereo not given)	/	?	9%	3%
CCn1c(C(=O)N2CCC(C(=O)N3CCN(c4cccc(C)c4C)CC3)CC2)cc2sccc21	/	21µM*	-2%	-20%
CCOn1c(=O)c(=O)n(OCc2ccccc2)c2ccccc21	0	/	22µM*	-1%
Cc1ccc(S(=O)(=O)N2CCOCC2)cc1NC(=O)CNCc1ccc(Cl)cc1Cl	-1	13µM*	0%	0%
Cc1cc(S(=O)(=O)c2ccc([N+](=O)[O-])cn2)ccc1Br	-1	?	13µM*	-10%
Cc1cc(S(=O)(=O)NCCC2=CCCCC2)ccc1Br	0	?	1%	-11%
O=C(Nc1ccc(N2CCOCC2)cc1)c1ccc(Cl)nc1	0	0%	0%	-12%
COc1ccc(/C=C/C(=O)c2ccc3c4c(cccc24)CC3)cc1	-6	?	?	11%
CCn1c(=O)c2sccc2n2c(CCCC(=O)N3CCN(c4ccc(F)cc4)CC3)nnc12	/	-14%	0%	8%
Cc1ccc(NC(=O)C2CCN(S(=O)(=O)c3ccc4c(c3)CCCN4C(=O)C3CCC3)CC2)cc1	/	/	2%	4%
CCn1c2ccccc2c2cc(NC(=O)COc3cc(C)ccc3C)ccc21	/	?	0%	-3%
c1ccc(N2CCN(c3nc4ccccc4n4cnnc34)CC2)cc1	-2	?	3%	-2%
O=C(Nc1nc2c(F)cccc2s1)c1ccc([N+](=O)[O-])o1	-2	16%	10µM*	5%
COc1ccccc1/C=C/C(=O)N1CCN(S(=O)(=O)c2cc(C)ccc2C)CC1	1	16µM*	-1%	-2%
N#Cc1ccc(CSc2nc3c(c(=O)[nH]2)CCCC3)cc1	/	?	0%	-1%
CCOC(=O)N=Nc1c2ccccc2c2nc3no[nH]c3nc12	-1	0.65µM*	-3%	0.92µM*
CN(C(=O)c1ccc(Oc2ccc([N+](=O)[O-])cc2)cc1)C1CCCCC1	-1	26µM*	6%	-8%
Cc1cccc2c1-c1sc(C(=O)N(C)c3cccc(C(F)(F)F)c3)cc1CO2	/	?	-1%	-3%
Cc1ccc(NC(=O)C2CSC3(C)CCC(=O)N23)cc1S(=O)(=O)N1CCCCCC1 (stereo not given)	0	16µM*	3%	2%
c1cc2c(cc1C1=NNC(=NC3CC3)SC1)OCCO2	-1	2.3µM*	-3%	3%
CCOc1ccc(NS(=O)(=O)c2ccc3[nH]c4c(c3c2)CCCCC4)cc1	/	?	-2%	-2%
O=C(Nc1cccc(F)c1)c1ccc(S(=O)(=O)NCC2CCCO2)cc1 (stereo not given)	1	21µM*	6%	-4%
COc1cc(OC)cc(C(=O)NC(=S)Nc2ccc(NC(=O)c3ccco3)cc2)c1	-1	3%	0%	9%
COC(=O)C1=C(C(=O)OC)[C@@H]2N(C)c3ccccc3[C@@]23C[C@@H](C(=O)OC)N(C(=O)C2CCC2)C3=N1	-1	7%	0%	-2%
O=C(O)c1ccccc1Nc1ccc([N+](=O)[O-])c2nonc12	3	-21%	0%	18µM*
